Bioassay records: PubChem BioAssay, National Center for Advancing Translational Sciences (NCATS)
G9a block: inhibitors of human histone lysine methyltransferase G9a. G9a H3K9 monomethylation, AlphaScreen, 2 h. Potency, µM (series often up to 102 µM), without a hit: at the top dose activity, negative = inhibition, actives largely listed as inhibitors. 8.8% of 350,000 active. Q96KQ7; note: % is set by controls: 0 for no effect and ±100 for the full control effect; nearly all actives have a fitted effect of over 75% in size
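Compounds were preincubated with 20 nM G9a for 15 min, after which biotinylated H3K9 peptide (500 nM) and SAM (20 uM) started a 2 h room-temperature reaction. Monomethylated product was quantified by antibody-based AlphaScreen chemiluminescence.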
HP1b binding inh: HP1-beta chromodomain-methylated histone interaction inhibition; P83916; AlphaScreen HP1-beta / biotin-H3K9me3 peptide binding; Potency, µM (top dose mostly 114 µM), without a hit: at the top dose activity change, negative = inhibition, actives largely listed as inhibitors; 0.56% of 390,000 active; AID 540317; note: nearly all actives have a fitted effect of over 70% in size
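AlphaScreen: HP1-beta (50 nM) preformed 30 min with biotin-H3(1-18)K9me3 peptide (50 nM) in PBS pH 7.4, 0.01% Tween-20. Compound added for 30 min at RT, then streptavidin donor/nickel chelate acceptor beads (10 ug/mL) for 30 min.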
L3MBTL1 block: inhibitors of human L3MBTL1. Q9Y468. AlphaScreen L3MBTL1–H3K9me1 peptide binding. Potency, µM (series often up to 57.1 µM), without a hit: top-dose activity, negative = inhibition, actives largely listed as inhibitors. 0.66% of 230,000 active. AID 485360; note: % is set by controls: 0 for no effect and ±100 for the full control effect; nearly all actives have a fitted effect of over 60% in size
Target sequence (Q9Y468 whole entry, looked up): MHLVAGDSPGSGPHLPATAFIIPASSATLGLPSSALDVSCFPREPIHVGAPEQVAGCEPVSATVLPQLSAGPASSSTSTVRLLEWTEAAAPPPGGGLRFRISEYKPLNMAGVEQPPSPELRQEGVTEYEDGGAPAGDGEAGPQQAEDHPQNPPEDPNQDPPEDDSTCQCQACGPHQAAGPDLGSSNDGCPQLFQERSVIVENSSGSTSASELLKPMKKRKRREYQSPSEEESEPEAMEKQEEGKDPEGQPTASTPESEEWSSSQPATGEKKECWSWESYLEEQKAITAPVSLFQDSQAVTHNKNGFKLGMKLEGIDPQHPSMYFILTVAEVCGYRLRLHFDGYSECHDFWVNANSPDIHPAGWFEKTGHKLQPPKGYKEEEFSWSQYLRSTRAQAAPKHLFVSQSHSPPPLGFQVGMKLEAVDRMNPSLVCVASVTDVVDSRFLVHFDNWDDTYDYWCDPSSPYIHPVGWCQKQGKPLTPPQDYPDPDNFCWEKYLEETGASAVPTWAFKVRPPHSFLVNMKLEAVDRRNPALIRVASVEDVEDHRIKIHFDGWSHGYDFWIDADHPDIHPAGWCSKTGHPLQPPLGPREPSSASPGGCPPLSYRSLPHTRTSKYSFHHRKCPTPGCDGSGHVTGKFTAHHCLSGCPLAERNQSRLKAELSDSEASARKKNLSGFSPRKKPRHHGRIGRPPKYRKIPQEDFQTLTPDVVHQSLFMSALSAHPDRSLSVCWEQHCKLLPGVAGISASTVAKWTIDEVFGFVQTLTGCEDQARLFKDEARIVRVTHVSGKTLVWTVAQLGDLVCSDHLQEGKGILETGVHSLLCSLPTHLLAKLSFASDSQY
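Read-out is AlphaScreen signal from streptavidin donor and nickel chelate acceptor beads (10 ug/mL final each) bridging L3MBTL1 (50 nM) and biotinylated K9-monomethylated H3(1-15) peptide (75 nM), after 30 min compound exposure at room temperature.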
BAZ2B inh: BAZ2B (human) inhibition; Q9UIF8; AlphaScreen BAZ2B-H3K14Ac peptide displacement; Potency, µM (series often up to 114 µM), inactives show top-dose activity change, negative = inhibition, actives largely listed as inhibitors; 4.4% of 360,000 active; note: % is set by controls: 0 for no effect and ±100 for the full control effect; nearly all actives have a fitted effect of over 60% in size
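BAZ2B 50 nM plus b-H3(5-23)K14Ac 50 nM, PBS pH 7.4/0.01% Tween-20, 30 min RT; compound added (max 110 uM), 30 min RT; streptavidin donor/Ni-chelate acceptor beads 10 ug/mL final, 20 min dark; AlphaScreen read.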
JMJD2A Tudor inh: inhibitors of human JMJD2A Tudor domain; O75164; AlphaScreen JMJD2A-Tudor / H3K4me3 peptide binding; Potency, µM (series often up to 114 µM), for inactives: top-dose activity change, negative = inhibition, most hits filed as inhibitors; 4.4% of 390,000 active; AID 504339; note: % is set by controls: 0 for no effect and ±100 for the full control effect; nearly all actives have a fitted effect of over 50% in size
Numbers without * were called inactive; ? = inconclusive; nt = no result shown; [ ] = remark or other dose. Shown are actives, neighbours in structure and some others; about 11% of the full set was active somewhere. Calls come from the whole dose curve; as a rule, active = well fitted inhibition curve with a large enough effect; inconclusive = small, poorly fitted or top-dose-only effect; inactive = no such curve, though single readings can be large or run the other way. Potency is the fitted concentration of half-maximal effect.

SMILES | G9a block | HP1b binding inh | L3MBTL1 block | BAZ2B inh | JMJD2A Tudor inh
CCOC(=O)c1c(C)oc2c1c1c(c3ccccc32)OCN(CCCC(=O)O)C1 | 8.9µM* | -4% | -11% | ? | ?
COc1cccc(C2=CC(c3ccc(C)cc3)n3ncnc3N2)c1 (stereo unspecified) | 40µM* | nt | 8% | 10% | nt
COc1ccc(OCCCC(=O)N(CCC2=CCCCC2)c2c(N)n(Cc3ccccc3)c(=O)[nH]c2=O)cc1 | -4%[0.501 µM] | 23% | -3% | -26% | 0%
Cn1c(SCc2nc3ccccc3[nH]2)nnc1-c1cnccn1 | 5% | 15% | 2% | 10% | -21%
CC1=C(c2ccc(C)c(C)c2)S(=O)(=O)N=C1N1CCN(c2cccc(C(F)(F)F)c2)CC1 | -31%[59 µM] | 2% | nt | -9% | -16%
CC(=O)Nc1ccc(NC(=O)C(C)OC(=O)c2cccc(S(=O)(=O)N3CCCCC3)c2)cc1 (stereo unspecified) | ? | 23% | nt | -11% | -8%
C=CCSc1nnc(-c2cc3c(C(F)(F)F)nn(C)c3s2)n1C | 71µM* | 46% | 1% | 1% | 10%
O=C1C(C2=NC(C(=O)O)C3C(=O)N(c4ccccc4)C(=O)C23)=C(O)c2ccccc21 (stereo unspecified) | ? | 2% | 1% | -22% | 16µM*
COc1ccc(-c2csc(NC(=O)CN3C(=O)NC4(CCCC4)C3=O)n2)cc1 | -28% | 15% | 5% | -5% | -3%
CCOc1cc(C(=O)OCc2cc(=O)n3nc(C4CC4)sc3n2)cc(OCC)c1OCC | 18%[59 µM] | -16% | nt | -17% | -32%
COc1ccccc1N1CCN(CC(=O)Nc2ccc(CN3CCCCC3)cc2)CC1 | 10µM* | ? | -1% | 50µM* | 4µM*
Cc1ccccc1SCC(=O)OCC(=O)Nc1ccc(N(C)C)cc1 | 13µM* | ? | ? | 40µM* | 45µM*
CCN1CCN(C(c2cccc(Cl)c2)c2c(O)cc(C)n(CCOC)c2=O)CC1 (stereo unspecified) | ? | 26%[57 µM] | nt | 7% | -9%
O=C(CC1N=C2c3ccccc3N=C(SCc3cccc(F)c3)N2C1=O)NCc1cccs1 (stereo unspecified) | 10%[59 µM] | 8% | nt | -9% | -23%
CCOC(=O)c1oc2nc(C)c3c(c2c1N)CC(C)(C)OC3 | ? | ? | -5% | -26% | 16µM*
O=C1Nc2cc(S(=O)(=O)N3CCCC3)ccc2N2CCCC12 (stereo unspecified) | 22µM* | 31% | -22% | ? | -16%
N#CNc1nc(O)cc(=O)[nH]1 | 50µM* | 32% | ? | -10% | -28%
N/C(=N\OC(=O)COc1ccccc1)c1ccccn1 | 11µM* | 25% | 12% | -19% | -1%
COc1ccc(NC(=O)C2CCCN2S(=O)(=O)c2ccc3c(c2)CCCC(=O)N3)cc1Cl (stereo unspecified) | 1%[59 µM] | 1% | nt | 1% | -14%
O=C(NCc1ccccn1)c1ccc(Cl)c(S(=O)(=O)Nc2ccccc2C(=O)NCc2ccccn2)c1 | 50µM* | 37% | -6% | 8% | -31%
Cc1ccccc1C(=O)Nc1c(C(=O)N(CCN(C)C)Cc2ccco2)oc2ccccc12 | -14% | -1% | nt | ? | -34%
COc1ccc(NS(=O)(=O)c2ccc3[nH]c4c(c3c2)CCCCC4)cc1 | ? | ? | nt | 2%[57.1 µM] | 32µM*
Cc1ccnc(NS(=O)(=O)c2ccc(NC(=O)c3cc(-c4ccccc4)nc4ccccc34)cc2)n1 | ? | 3% | -8% | -21% | -19%
Cc1c(C(C)(C)C)c(C=S)n2ccccc12 | 4µM* | ? | nt | -38% | 50µM*
COc1ccccc1CN1COc2ccc3c(oc(=O)c4ccccc43)c2C1 | 0.79µM* | 21% | nt | 5µM* | ?
SMILES | G9a block | HP1b binding inh | L3MBTL1 block | BAZ2B inh | JMJD2A Tudor inh
CCOC(=O)c1c(C)[nH]c(C)c1S(=O)(=O)N(C)CC(=O)Nc1ccc(C)c(N(C)C)c1 | -4%[59 µM] | 4% | nt | ? | -36%
Cc1c(Cl)cccc1NC(=O)c1ncn(-c2ccccc2)n1 | 5%[59 µM] | 16% | nt | 5% | -11%
CN(C)S(=O)(=O)c1ccc(C(=O)NCC2CC2(Cl)Cl)cc1 (stereo unspecified) | 2%[59 µM] | -7% | nt | 12% | 13µM*
COc1ccc(-c2[nH]c(-c3ccc(OC)c(OC)c3)nc2SCC(=O)Nc2ccccc2)cc1 | -18%[59 µM] | -14% | nt | 2% | ?
COc1ccc(-c2nnc3sc(C(C)N4C(=O)c5ccccc5C4=O)nn23)cc1 (stereo unspecified) | ? | 0% | -21% | -6% | 18µM*
COc1ccc(/C=C2/SC(=S)N(CCCC(=O)N3CCN(C)CC3)C2=O)cc1 | ? | ? | nt | 32µM* | ?
O=C(Nc1ccc(Oc2ccc(NC(=O)c3ccco3)c(NC(=O)c3ccco3)c2)cc1)c1ccco1 | -14%[59 µM] | 5µM* | -8% | -21% | -23%
O=C1C=C(NCc2ccccc2)c2ccccc2C1=O | ? | 5% | 22µM* | -31% | -33%
CCOC(=O)c1sc(NC(=O)C2CCCO2)c(C(=O)OCC)c1C (stereo unspecified) | -32%[12.7 µM] | nt | nt | 56µM* | nt
CCN(CC)c1ccc(NC(=O)CCCOc2cccc(C)c2)cc1 | 9% | ? | nt | 1% | 10µM*
CCOC(=O)CSc1nnc(NC(=O)CN2CCCCC2)s1 | 5%[12.7 µM] | 23% | nt | -4% | 50µM*
COc1cccc(C(=O)Nc2cccc(C(=O)OCc3cc(=O)n4nc(C5CC5)sc4n3)c2)c1 | -1%[59 µM] | 26% | nt | -10% | -17%
O=C(O)CCCC(=O)Nc1ccc(Cl)c(Cl)c1 | -2%[59 µM] | 18% | 2% | 14% | -3%
COc1ccccc1/C=C/C(=O)OCC(=O)NCc1ccco1 | 4%[59 µM] | -11% | -9% | ? | -31%
CCN(CC)S(=O)(=O)c1ccc(N2CCCC2)c(NC(=O)c2ccncc2)c1 | 32µM* | 49% | 1% | -1% | -20%
